Measured values reported in PubChem BioAssay AID1159580 (chemical genetic matrix, 2015).
Hit rate of the full screen: of about 5,500 compounds, about 2,000 (36%) were called active. About 18% were inconclusive and are not listed. Cut-off read from the data, not from the text of the source: active = normalized growth mostly below about 0.91 (no sharp cut-off); inconclusive = no clear call, values can overlap the other calls; inactive = mostly above about 0.92. The list shows a part of the results.

Assay: chemical genetic growth profiling, strain panel (AID 1159580);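 note: tested at 20 µM; growth read once vehicle control cultures reached saturation at 30 °C; 1 = growth at the plate median or of vehicle wells; lower values mean less growth of the strain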
Settings: growth OD

Measured: normalized growth

COc1cc(C(=O)O)c(O)c2c1OCO2
inactive: S. cerevisiae deletion strains, locus YAL013W, strain DEP1, hits give low values 1.01 | S. cerevisiae deletion strains, locus YBR021W, strain FUR4, hits give low values 0.999 | S. cerevisiae deletion strains, locus YBR229C, strain ROT2, hits give low values 0.999 | S. cerevisiae deletion strains, locus YCL029C, strain bik1, hits give low values 0.995 | S. cerevisiae deletion strains, locus YDL035C, strain GPR1, hits give low values 1.02 | S. cerevisiae deletion strains, locus YDL074C, strain BRE1, hits give low values 1.05 | S. cerevisiae deletion strains, locus YDL101C, strain DUN1, hits give low values 1.01 | S. cerevisiae deletion strains, locus YDL134C, strain PPH21, hits give low values 1.01 | S. cerevisiae deletion strains, locus YDL185W, strain tfp1, hits give low values 1 | S. cerevisiae deletion strains, locus YDL192W, strain arf1, hits give low values 1 | S. cerevisiae deletion strains, locus YDR101C, strain arx1, hits give low values 0.989 | S. cerevisiae deletion strains, locus YDR150W, strain NUM1, hits give low values 1.01 | S. cerevisiae deletion strains, locus YDR162C, strain NBP2, hits give low values 1.02 | S. cerevisiae deletion strains, locus YDR318W, strain mcm21, hits give low values 1 | S. cerevisiae deletion strains, locus YDR388W, hits give low values 1 | S. cerevisiae deletion strains, locus YDR502C, strain sam2, hits give low values 0.999 | S. cerevisiae deletion strains, locus YEL061C, strain CIN8, hits give low values 1 | S. cerevisiae deletion strains, locus YER110C, hits give low values 1 | S. cerevisiae deletion strains, locus YER155C, strain BEM2, hits give low values 1 | S. cerevisiae deletion strains, locus YER167W, strain BCK2, hits give low values 1.01 | S. cerevisiae deletion strains, locus YGL078C, strain dbp3, hits give low values 1.01 | S. cerevisiae deletion strains, locus YGL086W, strain mad1, hits give low values 1 | S. cerevisiae deletion strains, locus YGL248W, strain PDE1, hits give low values 1.01 | S. cerevisiae deletion strains, locus YGR078C, strain PAC10, hits give low values 1.03 | S. cerevisiae deletion strains, locus YGR135W, strain pre9, hits give low values 0.996 | S. cerevisiae deletion strains, locus YGR229C, strain SMI1, hits give low values 1.02 | S. cerevisiae deletion strains, locus YGR252W, strain gcn5, hits give low values 1.02 | S. cerevisiae deletion strains, locus YHR030C, strain SLT2, hits give low values 1.01 | S. cerevisiae deletion strains, locus YHR079C, strain IRE1 (second series), hits give low values 1 | S. cerevisiae deletion strains, locus YHR094C, strain hxt1, hits give low values 1 | S. cerevisiae deletion strains, locus YHR129C, strain ARP1, hits give low values 1.01 | S. cerevisiae deletion strains, locus YHR200W, strain rpn10, hits give low values 1.01 | S. cerevisiae deletion strains, locus YIL066C, strain RNR3, hits give low values 1.02 | S. cerevisiae deletion strains, locus YIL073C, strain SPO22, hits give low values 1.02 | S. cerevisiae deletion strains, locus YIL125W, strain kgd1, hits give low values 1 | S. cerevisiae deletion strains, locus YIR030C, strain dcg1, hits give low values 1 | S. cerevisiae deletion strains, locus YJL095W, strain BCK1, hits give low values 1.01 | S. cerevisiae deletion strains, locus YJL134W, strain LCB3, hits give low values 1 | S. cerevisiae deletion strains, locus YJL168C, strain set2, hits give low values 1 | S. cerevisiae deletion strains, locus YJL187C, strain SWE1 (second series), hits give low values 1.01 | S. cerevisiae deletion strains, locus YJR043C, strain POL32, hits give low values 1.02 | S. cerevisiae deletion strains, locus YJR075W, strain HOC1, hits give low values 1 | S. cerevisiae deletion strains, locus YKL009W, strain mrt4, hits give low values 1.01 | S. cerevisiae deletion strains, locus YKL068W, hits give low values 1.01 | S. cerevisiae deletion strains, locus YKL085W, strain MDH1 (second series), hits give low values 1 | S. cerevisiae deletion strains, locus YKL085W, strain MDH1, hits give low values 1 | S. cerevisiae deletion strains, locus YKL190W, strain CNB1, hits give low values 1.01 | S. cerevisiae deletion strains, locus YKR001C, strain vps1, hits give low values 1.01 | S. cerevisiae deletion strains, locus YLR039C, strain RIC1, hits give low values 1.04 | S. cerevisiae deletion strains, locus YLR058C, strain SHM2, hits give low values 1.01 | S. cerevisiae deletion strains, locus YLR102C, strain apc9, hits give low values 1 | S. cerevisiae deletion strains, locus YLR262C, strain YPT6, hits give low values 1.03 | S. cerevisiae deletion strains, locus YLR268W, strain sec22, hits give low values 1 | S. cerevisiae deletion strains, locus YLR330W, strain CHS5, hits give low values 1.01 | S. cerevisiae deletion strains, locus YLR342W, strain FKS1 (second series), hits give low values 1.01 | S. cerevisiae deletion strains, locus YLR371W, strain rom2, hits give low values 1.02 | S. cerevisiae deletion strains, locus YLR418C, strain cdc73, hits give low values 1 | S. cerevisiae deletion strains, locus YML016C, strain PPZ1, hits give low values 1.01 | S. cerevisiae deletion strains, locus YML032C, strain rad52, hits give low values 1.02 | S. cerevisiae deletion strains, locus YML124C, strain tub3, hits give low values 0.998 | S. cerevisiae deletion strains, locus YMR078C, strain ctf18, hits give low values 1 | S. cerevisiae deletion strains, locus YMR223W, strain ubp8, hits give low values 1.01 | S. cerevisiae deletion strains, locus YMR263W, strain SAP30, hits give low values 1.02 | S. cerevisiae deletion strains, locus YMR307W, strain GAS1, hits give low values 0.961 | S. cerevisiae deletion strains, locus YNL067W, strain RPL9B, hits give low values 1.01 | S. cerevisiae deletion strains, locus YNL128W, strain TEP1, hits give low values 1.02 | S. cerevisiae deletion strains, locus YNL153C, strain GIM3, hits give low values 1.02 | S. cerevisiae deletion strains, locus YNL233W, strain BNI4, hits give low values 1.01 | S. cerevisiae deletion strains, locus YNL250W, strain rad50, hits give low values 1.01 | S. cerevisiae deletion strains, locus YNL271C, strain bni1, hits give low values 1.01 | S. cerevisiae deletion strains, locus YNL298W, strain CLA4, hits give low values 1.01 | S. cerevisiae deletion strains, locus YNL307C, strain MCK1, hits give low values 1.01 | S. cerevisiae deletion strains, locus YNL322C, strain KRE1, hits give low values 1.01 | S. cerevisiae deletion strains, locus YNR052C, strain pop2, hits give low values 1.01 | S. cerevisiae deletion strains, locus YOL006C, strain TOP1, hits give low values 0.995 | S. cerevisiae deletion strains, locus YOL012C, strain htz1 1.11 | S. cerevisiae deletion strains, locus YOL147C, strain pex11, hits give low values 0.998 | S. cerevisiae deletion strains, locus YOR061W, strain CKA2, hits give low values 1.01 | S. cerevisiae deletion strains, locus YOR069W, strain VPS5, hits give low values 1.01 | S. cerevisiae deletion strains, locus YOR136W, strain idh2, hits give low values 1 | S. cerevisiae deletion strains, locus YOR144C, strain elg1, hits give low values 0.997 | S. cerevisiae deletion strains, locus YOR184W, strain ser1, hits give low values 1.01 | S. cerevisiae deletion strains, locus YOR316C, strain cot1, hits give low values 1.01 | S. cerevisiae deletion strains, locus YPL055C, strain LGE1, hits give low values 1.04 | S. cerevisiae deletion strains, locus YPL241C, strain CIN2, hits give low values 1.01 | S. cerevisiae deletion strains, locus YPR119W, strain clb2, hits give low values 0.997 | S. cerevisiae deletion strains, locus YPR141C, strain kar3, hits give low values 1.01 | S. cerevisiae deletion strains, locus YPR163C, strain tif3, hits give low values 1 | S. cerevisiae deletion strains, locus YPR167C, strain met16, hits give low values 1.01 | S. cerevisiae deletion strains, strain wtn01, hits give low values 0.982 | S. cerevisiae strains, strain wild type, hits give low values 1.02
